# From PMC7862700, “An all-to-all approach to the identification of sequence-specific readers for epigenetic DNA modifications on cytosine”
# What was measured:
# Assay in all cases: DAPPL (digital affinity profiling via proximity ligation, sequencing); 10 mM Tris-HCl pH 7.5, 50 mM NaCl, 1 mM DTT, 4% glycerol, room temperature, 30 min; GST-TFs on glutathione beads, 16-mer random dsDNA library, 0.1% formaldehyde crosslink after washing; high values mean tight binding
# FLI1 = molecular target: T1, FLI1 (Homo sapiens, UniProt Q01543 1-452); conditions: protein: recombinant; tags: N-terminal GST; dsDNA, one strand shown
# T1 sequence: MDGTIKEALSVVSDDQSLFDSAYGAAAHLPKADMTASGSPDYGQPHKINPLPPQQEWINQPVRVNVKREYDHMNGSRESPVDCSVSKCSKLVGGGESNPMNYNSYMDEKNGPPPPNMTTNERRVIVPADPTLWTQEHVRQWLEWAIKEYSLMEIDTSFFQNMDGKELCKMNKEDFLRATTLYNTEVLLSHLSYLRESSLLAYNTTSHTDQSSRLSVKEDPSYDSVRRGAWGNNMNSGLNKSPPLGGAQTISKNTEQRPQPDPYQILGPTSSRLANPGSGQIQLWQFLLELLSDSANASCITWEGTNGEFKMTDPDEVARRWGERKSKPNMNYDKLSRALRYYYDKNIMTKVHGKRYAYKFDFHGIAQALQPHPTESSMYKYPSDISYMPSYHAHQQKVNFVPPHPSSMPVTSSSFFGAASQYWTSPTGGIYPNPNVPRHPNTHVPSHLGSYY
# How it was run: (§1)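 Pools were built from human transcription factors expressed in yeast as GST fusions, captured on glutathione beads and DNA-barcoded, along with a tag-only sample. Incubation with 200 nmole of a 16-mer random double-stranded DNA library lasted 30 min at room temperature in Tris/NaCl/DTT/glycerol buffer, and was followed by washing, 0.1% formaldehyde crosslinking, proximity ligation, PCR amplification and Illumina NextSeq500 sequencing. Binding signal is the quotient of each hexamer's read frequency for a factor and its frequency for the tag-only sample.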
# ELK1 = molecular target: T2, ELK1 (Homo sapiens, UniProt P19419 1-428); conditions: protein: recombinant; tags: N-terminal GST; dsDNA, one strand shown
# T2 sequence: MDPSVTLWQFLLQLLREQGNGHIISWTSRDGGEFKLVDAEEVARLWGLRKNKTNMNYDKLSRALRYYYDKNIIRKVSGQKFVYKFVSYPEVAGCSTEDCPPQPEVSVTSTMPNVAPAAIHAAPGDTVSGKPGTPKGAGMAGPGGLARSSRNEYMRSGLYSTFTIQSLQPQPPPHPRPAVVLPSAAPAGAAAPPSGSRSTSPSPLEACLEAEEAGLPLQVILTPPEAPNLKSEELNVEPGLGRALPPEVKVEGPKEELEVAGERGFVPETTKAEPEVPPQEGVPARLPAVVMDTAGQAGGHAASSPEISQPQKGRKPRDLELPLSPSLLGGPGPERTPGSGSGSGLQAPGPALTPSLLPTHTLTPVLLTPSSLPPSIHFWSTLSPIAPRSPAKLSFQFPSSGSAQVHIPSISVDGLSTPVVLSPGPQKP
# How it was run: as §1
# GABPA = molecular target: T3, GABPA (Homo sapiens, UniProt Q06546 1-454); conditions: protein: recombinant; tags: N-terminal GST; dsDNA, one strand shown
# T3 sequence: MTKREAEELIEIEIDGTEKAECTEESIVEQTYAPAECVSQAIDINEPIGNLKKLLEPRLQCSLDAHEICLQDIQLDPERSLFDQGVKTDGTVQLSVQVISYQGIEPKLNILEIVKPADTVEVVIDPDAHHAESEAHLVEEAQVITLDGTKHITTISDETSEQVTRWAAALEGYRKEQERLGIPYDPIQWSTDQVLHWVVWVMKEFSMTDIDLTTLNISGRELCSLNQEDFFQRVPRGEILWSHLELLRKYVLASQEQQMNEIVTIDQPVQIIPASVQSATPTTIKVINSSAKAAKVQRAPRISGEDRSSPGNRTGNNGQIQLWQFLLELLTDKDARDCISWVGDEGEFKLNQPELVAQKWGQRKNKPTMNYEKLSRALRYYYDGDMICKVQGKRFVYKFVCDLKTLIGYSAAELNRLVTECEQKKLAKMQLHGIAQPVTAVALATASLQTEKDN
# How it was run: as §1
# ERG = molecular target: T4, ERG (Homo sapiens, UniProt P11308 1-479); conditions: protein: recombinant; tags: N-terminal GST; dsDNA, one strand shown
# T4 sequence: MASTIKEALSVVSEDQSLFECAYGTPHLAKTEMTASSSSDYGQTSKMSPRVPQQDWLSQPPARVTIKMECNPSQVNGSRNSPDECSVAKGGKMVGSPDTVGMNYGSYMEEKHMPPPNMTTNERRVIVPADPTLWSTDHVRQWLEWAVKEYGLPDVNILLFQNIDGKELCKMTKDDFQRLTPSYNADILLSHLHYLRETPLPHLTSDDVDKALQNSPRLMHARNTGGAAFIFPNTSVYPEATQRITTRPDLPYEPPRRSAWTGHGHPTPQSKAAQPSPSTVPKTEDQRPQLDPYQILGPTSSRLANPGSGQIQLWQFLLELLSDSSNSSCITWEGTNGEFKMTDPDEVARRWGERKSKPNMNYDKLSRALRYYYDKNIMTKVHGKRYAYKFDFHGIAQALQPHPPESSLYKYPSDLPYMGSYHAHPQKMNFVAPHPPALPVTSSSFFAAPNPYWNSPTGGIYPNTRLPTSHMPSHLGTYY
# How it was run: as §1
# ELF1 = ELF1 (Homo sapiens, UniProt P32519 1-619); conditions: protein: recombinant; tags: N-terminal GST; dsDNA, one strand shown
# How it was run: as §1
# EHF = molecular target: T5, EHF (Homo sapiens, UniProt Q9NZC4 1-300); conditions: protein: recombinant; tags: N-terminal GST; dsDNA, one strand shown
# T5 sequence: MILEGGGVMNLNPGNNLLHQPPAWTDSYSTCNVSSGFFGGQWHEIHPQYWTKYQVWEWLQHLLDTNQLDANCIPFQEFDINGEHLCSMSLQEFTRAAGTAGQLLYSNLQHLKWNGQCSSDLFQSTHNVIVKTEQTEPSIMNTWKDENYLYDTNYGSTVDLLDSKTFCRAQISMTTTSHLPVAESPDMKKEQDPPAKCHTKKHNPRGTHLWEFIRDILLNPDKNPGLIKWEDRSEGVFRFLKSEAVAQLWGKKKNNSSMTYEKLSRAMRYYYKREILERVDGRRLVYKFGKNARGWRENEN
# How it was run: as §1
# SPI1 = SPI1 (Homo sapiens, UniProt P17947 1-270); conditions: protein: recombinant; tags: N-terminal GST; dsDNA, one strand shown
# How it was run: as §1
# SPIB = SPIB (Homo sapiens, UniProt Q01892 1-262); conditions: protein: recombinant; tags: N-terminal GST; dsDNA, one strand shown
# How it was run: as §1
# ELK3 = molecular target: T6, ELK3 (Homo sapiens, UniProt P41970 1-407); conditions: protein: recombinant; tags: N-terminal GST; dsDNA, one strand shown
# T6 sequence: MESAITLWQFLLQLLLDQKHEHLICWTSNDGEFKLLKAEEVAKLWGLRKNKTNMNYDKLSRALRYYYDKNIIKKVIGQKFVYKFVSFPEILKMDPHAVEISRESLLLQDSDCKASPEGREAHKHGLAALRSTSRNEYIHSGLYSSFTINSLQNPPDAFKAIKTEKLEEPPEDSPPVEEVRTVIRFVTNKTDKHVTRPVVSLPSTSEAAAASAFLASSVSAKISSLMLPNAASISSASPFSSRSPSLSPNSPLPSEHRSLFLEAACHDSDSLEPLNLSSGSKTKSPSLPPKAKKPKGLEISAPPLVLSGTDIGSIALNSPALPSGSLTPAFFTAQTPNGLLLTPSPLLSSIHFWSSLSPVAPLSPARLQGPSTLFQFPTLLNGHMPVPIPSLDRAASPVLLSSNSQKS
# How it was run: as §1
# FEV = molecular target: T7, FEV (Homo sapiens, UniProt Q99581 1-238); conditions: protein: recombinant; tags: N-terminal GST; dsDNA, one strand shown
# T7 sequence: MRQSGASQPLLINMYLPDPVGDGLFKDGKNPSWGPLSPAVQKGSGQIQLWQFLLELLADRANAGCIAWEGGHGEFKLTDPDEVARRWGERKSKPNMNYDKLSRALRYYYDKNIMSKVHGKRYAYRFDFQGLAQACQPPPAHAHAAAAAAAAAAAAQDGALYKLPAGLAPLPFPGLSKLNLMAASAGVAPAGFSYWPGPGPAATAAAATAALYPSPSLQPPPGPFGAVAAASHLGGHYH
# How it was run: as §1
# ETV5 = ETV5 (Homo sapiens, UniProt P41161 1-510); conditions: protein: recombinant; tags: N-terminal GST; dsDNA, one strand shown
# How it was run: as §1
# HSF1 = HSF1 (Homo sapiens, UniProt Q00613 1-529); conditions: protein: recombinant; tags: N-terminal GST; chain copies: 3; dsDNA, one strand shown
# How it was run: as §1
# SPIC = molecular target: T8, SPIC (Homo sapiens, UniProt Q8N5J4 1-248); conditions: protein: recombinant; tags: N-terminal GST; dsDNA, one strand shown
# T8 sequence: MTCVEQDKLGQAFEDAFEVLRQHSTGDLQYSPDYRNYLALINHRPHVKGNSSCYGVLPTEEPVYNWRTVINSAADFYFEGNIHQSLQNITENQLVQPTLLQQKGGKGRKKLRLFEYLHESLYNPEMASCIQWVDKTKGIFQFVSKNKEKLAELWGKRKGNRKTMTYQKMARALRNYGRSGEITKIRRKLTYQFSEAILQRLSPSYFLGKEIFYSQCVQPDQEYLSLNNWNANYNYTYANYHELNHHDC
# How it was run: as §1
# ELF4 = ELF4 (Homo sapiens, UniProt Q99607 1-663); conditions: protein: recombinant; tags: N-terminal GST; dsDNA, one strand shown
# How it was run: as §1
# ELK4 = molecular target: T9, ELK4 (Homo sapiens, UniProt P28324-2 1-405); conditions: protein: recombinant; tags: N-terminal GST; dsDNA, one strand shown
# T9 sequence: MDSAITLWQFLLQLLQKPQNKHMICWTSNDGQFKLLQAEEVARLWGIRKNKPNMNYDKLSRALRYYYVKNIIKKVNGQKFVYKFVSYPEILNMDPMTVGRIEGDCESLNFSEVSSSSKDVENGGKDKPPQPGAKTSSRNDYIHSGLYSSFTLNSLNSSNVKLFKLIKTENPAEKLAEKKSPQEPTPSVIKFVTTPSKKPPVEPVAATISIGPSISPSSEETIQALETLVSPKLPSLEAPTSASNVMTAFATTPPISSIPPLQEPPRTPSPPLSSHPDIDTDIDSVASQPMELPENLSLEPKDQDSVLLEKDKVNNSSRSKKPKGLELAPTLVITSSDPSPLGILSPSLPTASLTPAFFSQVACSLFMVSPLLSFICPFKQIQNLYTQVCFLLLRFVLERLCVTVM
# How it was run: as §1
# ETV2 = molecular target: T10, ETV2 (Homo sapiens, UniProt O00321 1-342); conditions: protein: recombinant; tags: N-terminal GST; dsDNA, one strand shown
# T10 sequence: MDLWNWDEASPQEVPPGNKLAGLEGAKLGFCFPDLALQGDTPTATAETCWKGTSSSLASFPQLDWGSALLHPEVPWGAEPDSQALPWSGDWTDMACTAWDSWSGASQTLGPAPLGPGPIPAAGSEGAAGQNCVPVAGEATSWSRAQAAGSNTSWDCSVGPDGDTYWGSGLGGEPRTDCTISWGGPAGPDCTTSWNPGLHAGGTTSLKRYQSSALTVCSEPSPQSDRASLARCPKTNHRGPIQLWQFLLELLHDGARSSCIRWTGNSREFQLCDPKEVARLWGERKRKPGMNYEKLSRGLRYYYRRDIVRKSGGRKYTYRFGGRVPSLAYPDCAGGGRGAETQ
# How it was run: as §1
# ELF3 = molecular target: T11, ELF3 (Homo sapiens, UniProt P78545 1-371); conditions: protein: recombinant; tags: N-terminal GST; dsDNA, one strand shown
# T11 sequence: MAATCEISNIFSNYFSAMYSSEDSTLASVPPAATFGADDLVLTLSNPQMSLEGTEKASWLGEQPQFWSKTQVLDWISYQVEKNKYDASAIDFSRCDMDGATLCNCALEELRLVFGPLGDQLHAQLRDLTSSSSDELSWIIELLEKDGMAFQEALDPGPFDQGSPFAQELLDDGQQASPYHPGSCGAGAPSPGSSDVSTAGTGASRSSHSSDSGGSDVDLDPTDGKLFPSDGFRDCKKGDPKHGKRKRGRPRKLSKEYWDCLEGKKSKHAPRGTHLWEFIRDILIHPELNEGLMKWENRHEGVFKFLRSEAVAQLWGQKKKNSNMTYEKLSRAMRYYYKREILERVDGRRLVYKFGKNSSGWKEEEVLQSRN
# How it was run: as §1
# CRX = CRX (Homo sapiens, UniProt O43186 1-299); conditions: protein: recombinant; tags: N-terminal GST; dsDNA, one strand shown
# How it was run: as §1
# ETV1 = ETV1 (Homo sapiens, UniProt P50549 1-477); conditions: protein: recombinant; tags: N-terminal GST; dsDNA, one strand shown
# How it was run: as §1
# Chain of ELF1 (P32519 whole entry): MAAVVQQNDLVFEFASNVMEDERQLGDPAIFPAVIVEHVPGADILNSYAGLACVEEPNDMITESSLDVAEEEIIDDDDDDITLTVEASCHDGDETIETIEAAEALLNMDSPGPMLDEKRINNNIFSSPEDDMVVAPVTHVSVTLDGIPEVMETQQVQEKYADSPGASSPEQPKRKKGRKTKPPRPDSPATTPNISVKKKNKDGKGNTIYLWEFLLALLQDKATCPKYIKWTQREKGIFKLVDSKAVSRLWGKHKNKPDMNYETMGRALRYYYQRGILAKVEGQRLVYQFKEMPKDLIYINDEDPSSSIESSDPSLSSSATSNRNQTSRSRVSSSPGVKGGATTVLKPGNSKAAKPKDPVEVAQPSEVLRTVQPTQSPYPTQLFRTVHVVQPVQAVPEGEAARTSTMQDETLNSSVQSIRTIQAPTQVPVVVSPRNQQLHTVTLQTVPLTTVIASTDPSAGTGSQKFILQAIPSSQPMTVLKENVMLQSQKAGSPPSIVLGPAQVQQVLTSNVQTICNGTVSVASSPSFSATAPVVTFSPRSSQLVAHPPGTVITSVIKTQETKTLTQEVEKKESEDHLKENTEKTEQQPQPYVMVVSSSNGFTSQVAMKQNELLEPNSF
# Chain of ETV1 (P50549 whole entry): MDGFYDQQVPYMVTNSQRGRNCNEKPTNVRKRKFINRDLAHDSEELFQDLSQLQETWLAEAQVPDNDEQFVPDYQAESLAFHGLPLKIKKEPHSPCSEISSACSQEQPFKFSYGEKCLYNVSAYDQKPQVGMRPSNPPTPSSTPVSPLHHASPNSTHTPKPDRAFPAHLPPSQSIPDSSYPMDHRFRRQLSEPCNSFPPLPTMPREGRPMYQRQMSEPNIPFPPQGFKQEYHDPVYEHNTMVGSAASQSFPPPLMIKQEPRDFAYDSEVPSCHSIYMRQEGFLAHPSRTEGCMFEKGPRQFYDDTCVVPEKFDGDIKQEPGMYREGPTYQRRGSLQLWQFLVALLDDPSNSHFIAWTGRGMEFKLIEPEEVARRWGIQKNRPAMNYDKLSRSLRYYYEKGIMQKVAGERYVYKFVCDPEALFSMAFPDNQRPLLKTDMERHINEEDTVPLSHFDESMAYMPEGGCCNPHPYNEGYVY
# Chain of SPIB (Q01892 whole entry): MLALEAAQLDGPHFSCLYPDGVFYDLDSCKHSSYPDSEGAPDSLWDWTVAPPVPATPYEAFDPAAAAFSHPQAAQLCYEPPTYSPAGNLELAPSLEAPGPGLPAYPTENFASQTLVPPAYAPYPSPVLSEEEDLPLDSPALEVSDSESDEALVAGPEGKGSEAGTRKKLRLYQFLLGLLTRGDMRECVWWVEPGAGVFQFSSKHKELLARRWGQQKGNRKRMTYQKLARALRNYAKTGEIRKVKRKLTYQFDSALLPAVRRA
# Chain of HSF1 (Q00613 whole entry): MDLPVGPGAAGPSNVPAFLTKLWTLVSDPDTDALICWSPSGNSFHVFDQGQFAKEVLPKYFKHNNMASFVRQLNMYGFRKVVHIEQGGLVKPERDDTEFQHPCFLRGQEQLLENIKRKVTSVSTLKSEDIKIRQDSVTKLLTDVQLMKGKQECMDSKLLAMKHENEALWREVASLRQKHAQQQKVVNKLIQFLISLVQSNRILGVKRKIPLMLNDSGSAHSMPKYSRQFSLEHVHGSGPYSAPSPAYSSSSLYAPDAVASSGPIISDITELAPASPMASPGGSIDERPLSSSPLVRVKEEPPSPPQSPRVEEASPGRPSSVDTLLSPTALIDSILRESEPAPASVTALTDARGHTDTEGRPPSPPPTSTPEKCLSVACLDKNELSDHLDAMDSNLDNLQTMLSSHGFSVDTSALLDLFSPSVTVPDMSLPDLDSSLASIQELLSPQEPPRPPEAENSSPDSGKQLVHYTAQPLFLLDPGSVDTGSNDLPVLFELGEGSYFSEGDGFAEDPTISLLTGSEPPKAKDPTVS
# Chain of ETV5 (P41161 whole entry): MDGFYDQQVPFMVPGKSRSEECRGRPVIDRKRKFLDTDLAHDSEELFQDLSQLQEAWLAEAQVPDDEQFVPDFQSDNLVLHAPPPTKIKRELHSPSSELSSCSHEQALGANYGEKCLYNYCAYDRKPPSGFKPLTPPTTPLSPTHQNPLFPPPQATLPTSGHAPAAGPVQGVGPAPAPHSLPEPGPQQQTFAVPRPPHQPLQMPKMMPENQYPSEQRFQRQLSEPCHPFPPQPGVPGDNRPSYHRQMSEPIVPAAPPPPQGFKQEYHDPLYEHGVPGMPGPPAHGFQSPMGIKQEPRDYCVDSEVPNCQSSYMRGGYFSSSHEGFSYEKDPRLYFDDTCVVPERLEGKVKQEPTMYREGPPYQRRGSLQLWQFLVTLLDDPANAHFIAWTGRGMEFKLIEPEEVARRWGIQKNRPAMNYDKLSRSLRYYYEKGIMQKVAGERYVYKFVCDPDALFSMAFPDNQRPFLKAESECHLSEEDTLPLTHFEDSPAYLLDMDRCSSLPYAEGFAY
# Chain of CRX (O43186 whole entry): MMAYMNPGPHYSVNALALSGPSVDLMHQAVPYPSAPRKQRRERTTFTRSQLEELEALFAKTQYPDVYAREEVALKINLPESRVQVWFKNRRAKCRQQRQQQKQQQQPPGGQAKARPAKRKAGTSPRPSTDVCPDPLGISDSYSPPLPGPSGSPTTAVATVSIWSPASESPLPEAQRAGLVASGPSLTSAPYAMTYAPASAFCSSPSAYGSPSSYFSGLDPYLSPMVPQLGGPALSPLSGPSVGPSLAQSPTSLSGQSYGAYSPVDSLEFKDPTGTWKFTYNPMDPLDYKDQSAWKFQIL
# Chain of ELF4 (Q99607 whole entry): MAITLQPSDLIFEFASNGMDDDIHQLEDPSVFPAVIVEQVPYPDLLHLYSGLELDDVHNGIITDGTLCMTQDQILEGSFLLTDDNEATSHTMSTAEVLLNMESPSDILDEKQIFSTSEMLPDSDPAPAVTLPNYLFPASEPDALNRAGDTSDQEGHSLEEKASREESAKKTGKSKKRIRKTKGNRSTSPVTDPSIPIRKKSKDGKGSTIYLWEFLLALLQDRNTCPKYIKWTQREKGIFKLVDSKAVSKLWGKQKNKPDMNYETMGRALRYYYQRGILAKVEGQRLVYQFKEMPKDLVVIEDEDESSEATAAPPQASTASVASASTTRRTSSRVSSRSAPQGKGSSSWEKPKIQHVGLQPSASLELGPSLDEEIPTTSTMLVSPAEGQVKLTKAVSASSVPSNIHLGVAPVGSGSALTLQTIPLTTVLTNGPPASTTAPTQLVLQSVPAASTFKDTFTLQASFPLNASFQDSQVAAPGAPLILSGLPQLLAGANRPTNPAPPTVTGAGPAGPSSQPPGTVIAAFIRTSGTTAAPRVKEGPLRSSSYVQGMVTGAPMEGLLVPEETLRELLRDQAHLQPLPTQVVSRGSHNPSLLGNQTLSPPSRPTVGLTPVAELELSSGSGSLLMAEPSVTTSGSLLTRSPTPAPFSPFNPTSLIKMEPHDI
sequence,measurement,setting,value
ATAATT,binding signal,FLI1,"1.31 fold enrichment (6-mer frequency, TF over GST control)"
same,binding signal,ELK1,"1.38 fold enrichment (6-mer frequency, TF over GST control)"
same,binding signal,GABPA,"1.38 fold enrichment (6-mer frequency, TF over GST control)"
same,binding signal,ERG,"1.4 fold enrichment (6-mer frequency, TF over GST control)"
same,binding signal,ELF1,"1.27 fold enrichment (6-mer frequency, TF over GST control)"
same,binding signal,EHF,"1.37 fold enrichment (6-mer frequency, TF over GST control)"
same,binding signal,SPI1,"1.28 fold enrichment (6-mer frequency, TF over GST control)"
same,binding signal,SPIB,"1.39 fold enrichment (6-mer frequency, TF over GST control)"
same,binding signal,ELK3,"1.42 fold enrichment (6-mer frequency, TF over GST control)"
same,binding signal,FEV,"1.25 fold enrichment (6-mer frequency, TF over GST control)"
same,binding signal,ETV5,"1.37 fold enrichment (6-mer frequency, TF over GST control)"
same,binding signal,HSF1,"1.76 fold enrichment (6-mer frequency, TF over GST control)"
same,binding signal,SPIC,"1.41 fold enrichment (6-mer frequency, TF over GST control)"
same,binding signal,ELF4,"1.25 fold enrichment (6-mer frequency, TF over GST control)"
same,binding signal,ELK4,"1.33 fold enrichment (6-mer frequency, TF over GST control)"
same,binding signal,ETV2,"1.5 fold enrichment (6-mer frequency, TF over GST control)"
same,binding signal,ELF3,"1.34 fold enrichment (6-mer frequency, TF over GST control)"
same,binding signal,CRX,"2.16 fold enrichment (6-mer frequency, TF over GST control)"
same,binding signal,ETV1,"1.34 fold enrichment (6-mer frequency, TF over GST control)"
